Rows were chosen to be rich in hits. Some 22% of all compounds tested hit in one or more screens of this group.
CYP2C19 act: increases human CYP2C19 enzyme activity | recombinant CYP2C19, luciferin-H EGE luminescence; hits give high values; 0 = fully inhibited enzyme, 1 = untreated enzyme | activation factor at 5 µM | 96,000 tested, under 10 active | AID 1025 | P33261;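 active = activation factor of at least 2 at 5 µM in the primary screen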
Target sequence (P33261 whole entry, looked up): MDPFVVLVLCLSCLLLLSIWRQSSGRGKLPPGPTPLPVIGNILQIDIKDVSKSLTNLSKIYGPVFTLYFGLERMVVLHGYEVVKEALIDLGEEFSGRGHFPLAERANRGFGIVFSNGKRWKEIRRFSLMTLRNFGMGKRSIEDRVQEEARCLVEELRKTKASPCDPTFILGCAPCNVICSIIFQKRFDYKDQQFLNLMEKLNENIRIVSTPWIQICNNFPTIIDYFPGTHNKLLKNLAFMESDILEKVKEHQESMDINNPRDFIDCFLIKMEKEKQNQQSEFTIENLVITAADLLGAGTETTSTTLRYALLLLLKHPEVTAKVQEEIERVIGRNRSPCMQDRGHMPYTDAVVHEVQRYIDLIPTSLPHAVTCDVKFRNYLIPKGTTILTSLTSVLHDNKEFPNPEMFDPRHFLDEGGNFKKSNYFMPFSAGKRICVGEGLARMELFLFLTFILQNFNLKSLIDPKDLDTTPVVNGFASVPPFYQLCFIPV
E-sel TNF inh: blocks E-selectin expression induced by TNF alpha; HUVEC TNFa-induced E-selectin immunofluorescence, high content; inhibition, % at 2 µM; 120,000 compounds, 0.71% hits; AID 1246;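 active = inhibition above the batch mean plus 3 SD, and confirmed as a hit on visual image review, cut at about 43% in these data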
CYP2C9 inh: inhibitors of human CYP2C9 | P11712 | CYP2C9 Supersomes, luciferin-H conversion, luminescence | inhibition, % at 5 µM | 96,000 compounds, 20% hits;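 active = blocking of liver enzyme CYP2C9 beyond about 50% at 5 µM, limit read from the data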
CYP2C19 inhib: human CYP2C19 inhibition; 96,000 compounds, 21% hits; inhibition, % at 5 µM; P33261; CYP2C19 Supersomes, luciferin-H EGE luminescence, 30 min;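 active = CYP2C19 inhibition above a set limit at 5 µM in the primary screen, cut at about 50% in these data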
cytoskel mod: alters cytoskeleton assembly in HUVEC cells. HUVEC TNFa F-actin phalloidin imaging, high content. inhibition, % at 2 µM. 91,000 compounds, 0.18% hits. AID 836;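 active = inhibition above the batch mean plus 3 SD and confirmed as a hit by visual image inspection, cut at about 30% in these data, passing the limit was not always enough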
CYP2C9 act: activators of human CYP2C9 | P11712 | recombinant CYP2C9, luciferin-H conversion, luminescence; hits give high values; factor 1 = untreated enzyme, 0 = blocked | activation factor at 5 µM | 96,000 compounds, 1.4% hits | AID 1024;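 active = activation factor of 2 or more for CYP2C9 at a 5 µM dose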
Large screens that a line does not name were inactive.

Cc1cc(C(=O)OC(C)C(=O)Nc2nc(-c3ccccc3)cs2)c(C)o1 (stereo not drawn)	CYP2C9 inh 96, CYP2C19 inhib 89
COc1cc(/C=N/NC(=O)C[n+]2ccccc2)cc(OC)c1OC	none (no result: CYP2C19 act, CYP2C9 inh, CYP2C19 inhib, cytoskel mod, CYP2C9 act)
COc1cc(C2c3c(oc4ccccc4c3=O)C(=O)N2c2ccc(C)cn2)ccc1O (stereo not drawn)	CYP2C9 inh 68 (no result: E-sel TNF inh)
Cc1ccc(CSc2nnc3nc(C)cc(C)n23)cc1	none
Cc1cc(SCC(=O)N/N=C/c2ccc(O)cc2O)c(C)cc1Br	none
COc1cccc(CNCC(=O)N2C(C)CCCC2C)c1 (stereo not drawn)	none
COC(=O)c1ccc(N2CCC(C)CC2)c(N)c1	CYP2C19 inhib 60
Cc1ccc(S(=O)(=O)Cn2nnnc2C(CC(C)C)N2CCN(c3ccccc3)CC2)cc1 (stereo not drawn)	none (no result: CYP2C19 act, CYP2C9 inh, CYP2C19 inhib, CYP2C9 act)
Cc1c(O)ccc2c3c(c(=O)oc12)CCC(C)C3 (stereo not drawn)	CYP2C19 inhib 93
c1ccc(-c2nc3cc4ccccc4cc3[nH]2)nc1	CYP2C19 inhib 80
Cc1ccc(S(=O)(=O)C(C#N)c2nc3ccccc3nc2N2CCCC2)cc1 (stereo not drawn)	CYP2C9 inh 55, CYP2C19 inhib 87
O=C(CCC1CCCCC1)N1CCN(Cc2ccc3c(c2)OCO3)CC1	CYP2C9 inh 86.8, CYP2C19 inhib 91.4
COc1ccc(S(=O)(=O)N(C)c2c(C)n(C)n(-c3ccccc3)c2=O)cc1OC	CYP2C19 inhib 71
N#Cc1c(-c2ccccc2)nc(SCc2nc(N)nc(N3CCCCC3)n2)[nH]c1=O	none
Cc1cc(/C=C(/C#N)c2nc3ccccc3[nH]2)c(C)n1-c1cc(C(=O)O)cc(C(=O)O)c1	none (no result: CYP2C19 act, CYP2C9 inh, CYP2C19 inhib, cytoskel mod, CYP2C9 act)
Cc1ccc(S(=O)(=O)N2CCN(S(C)(=O)=O)C2c2ccccc2)cc1 (stereo not drawn)	CYP2C19 inhib 64
COc1ccccc1N(C(=O)c1ccncc1)c1nc(-c2ccc([N+](=O)[O-])cc2)cs1	none (no result: CYP2C19 act, CYP2C9 inh, CYP2C19 inhib, cytoskel mod, CYP2C9 act)
Cc1cc(NCCCn2ccnc2)n2ncc(-c3ccccc3)c2n1	CYP2C9 inh 98, CYP2C19 inhib 99
CN(c1ccc(C(=O)Nc2ccccc2C(=O)N2CCCC2)cc1)S(C)(=O)=O	none
Cc1ccccc1N(CC(=O)N/N=C/c1ccc(F)cc1)C(=O)c1ccccc1	CYP2C9 inh 95, CYP2C19 inhib 80
COC(=O)c1ccc(C(=O)OC)c(NC(=O)COC(=O)C2CCC(C(C)(C)C)CC2)c1 (stereo not drawn)	none
Cc1cc2c(c(=O)n1C1CC1)C(c1cccc(Cl)c1)C(C#N)=C(N)O2 (stereo not drawn)	none (no result: E-sel TNF inh)
COP(C)(=O)c1c(C)nn(-c2ccccc2)c1C (stereo not drawn)	none
CCC(C)(C)NC(=O)Cc1ccc(C)cc1	none
CCc1nc2ccccc2n1Cc1ccc(OC)c(OC)c1	none (no result: CYP2C19 act, CYP2C9 inh, CYP2C19 inhib, CYP2C9 act)
CCCCC(=O)Nc1cccc(NC(=S)NC(C)=O)c1	none (no result: CYP2C19 act, CYP2C9 inh, CYP2C19 inhib, cytoskel mod, CYP2C9 act)
Brc1ccc(NCc2nnc3n2CCCCC3)cc1	CYP2C19 inhib 63.6
Cc1cccc(NS(=O)(=O)c2cc(C(=O)N3CCOCC3)ccc2Cl)c1	none (no result: CYP2C19 act, CYP2C9 inh, CYP2C19 inhib, cytoskel mod, CYP2C9 act)
CN1CCN(C(=S)c2ccc(Cl)cc2)CC1	none
CC(=O)c1ccc(S(=O)(=O)N2CCCC2)cc1	CYP2C9 inh 60
CCn1c(=O)cc(OCC(=O)NCC2CCCO2)c2ccccc21 (stereo not drawn)	none (no result: E-sel TNF inh, cytoskel mod)
CS(=O)(=O)N(Cc1ccccc1)c1ccc(C(=O)N2CCN(c3cccc(Cl)c3)CC2)cc1	CYP2C9 inh 98, CYP2C19 inhib 92
COc1ccc(C(=O)n2nc(C)cc2C)cc1Br	CYP2C19 inhib 70
Cc1ccc(CNC(=O)Cc2cccs2)cc1	CYP2C19 inhib 89.9
C/C(=N\NC(=O)C1COc2ccccc2O1)c1cccs1 (stereo not drawn)	CYP2C19 inhib 80
C=CCSc1nnnn1-c1ccc(OC)cc1	CYP2C9 inh 66, CYP2C19 inhib 98
O=C(Cn1nnc2ccccc21)NC1CCCCC1	CYP2C19 inhib 54.7
COC(=O)CSc1nc(C2CC2)cc(C(F)(F)F)c1C#N	CYP2C19 inhib 65.5
CC(C)CC(=O)NC(Nc1ccccc1F)C(Cl)(Cl)Cl (stereo not drawn)	CYP2C9 inh 58, CYP2C19 inhib 52
Cc1ccc(C)c(S(=O)(=O)NCc2ccc(C(=O)N3CCCCC3C)cc2)c1 (stereo not drawn)	CYP2C19 inhib 57
CCOc1ccc(Nc2c3c(nc4ncnn24)CC(C)CC3)cc1 (stereo not drawn)	CYP2C19 inhib 52 (no result: cytoskel mod)
COc1cc2[nH]c(=O)n(Cc3ccc(C(=O)NCCCN4CCN(C)CC4)cc3)c(=O)c2cc1OC	none
COC(=O)[C@H](CCSC)NC(=O)NCc1ccccn1	none
Cc1nc2ccc(S(=O)(=O)NCC(=O)N3CCN(c4ccccn4)CC3)cc2s1	none (no result: E-sel TNF inh)
CC1(C)N([O-])C2=C(CCCC2)[N+]1=O	none (no result: CYP2C19 act, CYP2C9 inh, CYP2C19 inhib, cytoskel mod, CYP2C9 act)
Cc1cc(C)c(C#N)c(SCc2nc3ccccc3[nH]2)n1	CYP2C9 inh 58, CYP2C19 inhib 56, cytoskel mod 34
CCOc1ccccc1N1CCN(c2nc3ccccc3nc2C(C#N)C(=O)OC)CC1 (stereo not drawn)	none
COc1ccccc1C(=O)Oc1ccc(C(C)(C)C)cc1	none
COc1ccccc1C(=O)OCC(=O)Nc1ccc(Cl)cn1	none (no result: CYP2C19 act, CYP2C9 inh, CYP2C19 inhib, cytoskel mod, CYP2C9 act)
O=C(NCCN1CCOCC1)C1CCC(CNS(=O)(=O)c2ccccc2)CC1 (stereo not drawn)	none (no result: CYP2C19 act, CYP2C9 inh, CYP2C19 inhib, cytoskel mod, CYP2C9 act)
Cc1ccc(/C=C(\NC(=O)c2ccc(C)cc2)c2nc(=S)[nH][nH]2)cc1	none
O=C(O)CSc1cc(C(F)(F)F)nc(-c2ccccn2)n1	none
Cc1nc2ccccc2c2nc(NC(=O)Cc3ccccc3)nn12	none
CCC(C)NC(=O)c1nc2c(nnn2Cc2ccccc2Cl)c(=O)[nH]1 (stereo not drawn)	none (no result: CYP2C19 act, CYP2C9 inh, CYP2C19 inhib, cytoskel mod, CYP2C9 act)
COc1ccc(OC)c(NC(=O)CSc2nnc(Cc3cccn3C)n2-c2ccc(F)cc2)c1	CYP2C9 inh 54, CYP2C19 inhib 73 (no result: E-sel TNF inh)
O=C(c1ccco1)N(CCC(c1ccccc1)c1ccco1)Cc1ccc(F)cc1 (stereo not drawn)	CYP2C9 inh 85.3
Cc1occc1C(=O)NCCc1ccc(Cl)cc1	CYP2C19 inhib 57
S=C(NCCSCc1ccc(Cl)cc1)Nc1ccccc1	CYP2C9 inh 52, CYP2C19 inhib 51
O=C(CSc1nnnn1-c1cccc2c1CCCC2)NC1CCCC1	CYP2C9 act 3
CCN1CCN(c2ncc(C(=O)Nc3ccccc3C(=O)OC)c3ccccc23)CC1	CYP2C9 inh 56
O=C1CCc2cc(S(=O)(=O)NC(Cc3ccccc3)C(=O)NC3CCCCC3)ccc2N1 (stereo not drawn)	none
Cc1cc(NC(=O)c2c(F)cccc2Cl)n(-c2nc3ccccc3[nH]2)n1	CYP2C9 inh 94.8, CYP2C19 inhib 86.4
c1coc(-c2nn3c(-c4ccco4)nnc3s2)c1	none (no result: E-sel TNF inh)

Compound activity from PubChem BioAssay.
